Screening data (PubChem BioAssay)
Compounds with a hit are over-represented: about 18% of the library has one in this group of screens.
TDP1 block = qHTS Assay for Inhibitors of Tyrosyl-DNA Phosphodiesterase (TDP1); 350,000 compounds, 0.28% hits; recombinant TDP1, AlphaScreen DNA substrate cleavage; AID 485290, 2010; Tyrosyl-DNA phosphodiesterase 1 (Homo sapiens), Q9NUW8; Potency, µM (top dose mostly 130 µM), inactives show at the highest dose activity change, negative = inhibition, usual class: inhibitors; note: potency is the fitted concentration of half-maximal effect; nearly all actives have a fitted effect of over 40% in size
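Compounds were preincubated with Tdp1 (1 nM final) for 15 min at room temperature before substrate (15 nM final) started a 5 min reaction; beads (10 ug/ml final) were then added for 10 min before AlphaScreen detection.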
CtBP-E1A inh = qHTS Assay for Inhibitors of the CtBP/E1A Interaction; CtBP / adenovirus E1A interaction (AlphaScreen); AlphaScreen GST-E1A/His-CtBP binding, 1536-well; active compounds read low; activity change, % (test concentration not listed); 340,000 compounds, 0.49% hits; in the data active = activity change below about -65%; inconclusive = mostly about -30% to -63%
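Steps: dispense buffer (Tris pH 8.0, NaCl 300 mM, TCEP 1 mM, BSA, Tween 20); add 5X protein mix (GST-E1A, His-CtBP, 125 nM each); pin 23 nL compound; 2 h at 37 °C, dark; add 5X beads (50 ug/mL); 1 h; read.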
TDP1 cell CPT = qHTS for Inhibitors of human tyrosyl-DNA phosphodiesterase 1 (TDP1): qHTS in cells in presence of CPT; 420,000 compounds, 12% hits; AID 686979, 2013; Potency, µM (top dose mostly 46.2 µM), for the others: at the top dose activity change, negative = growth inhibition, actives largely listed as inhibitors; chicken DT40 Tdp1-/-;hTDP1 cells + 20 nM CPT, ATP luminescence, 48 h; note: potency is the fitted concentration of half-maximal effect; nearly all actives have a fitted effect of over 55% in size
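Cell growth measured by CellTiter-Glo luminescence after a minimum 48 h, 37 C compound exposure with 20 nM CPT in Tdp1-knockout DT40 cells stably expressing hTDP1, seeded 400/well; qHTS titration format.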
IL-1B inflam inh = qHTS for Inhibitors of Inflammasome Signaling: IL-1-beta AlphaLISA Primary Screen | THP-1 LPS/ATP IL-1B secretion, AlphaLISA, 16 h; active compounds read low | activity change, % at 57.5 µM | 360,000 compounds, 4.7% hits; in the data active = activity change below about -50%; inconclusive = mostly about -30% to -49%
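THP-1 cells pretreated 1 hr with compounds (up to 57.5 uM final), then stimulated with LPS (250 ng/mL final) plus ATP (1.25 mM final); secreted IL-1B measured by AlphaLISA after 16 hr, decreased signal indicating inhibition.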
TDP1 cell noCPT = qHTS for Inhibitors of human tyrosyl-DNA phosphodiesterase 1 (TDP1): qHTS in cells in absence of CPT | DT40 Tdp1-/- hTDP1 cells, no CPT, ATP luminescence, 48 h | Potency, µM (titrated, usually from 46.2 µM), for inactives: top-dose activity change, negative = growth inhibition, usual class: inhibitors | 420,000 compounds, 15% hits | AID 686978, 2013; note: potency is the fitted concentration of half-maximal effect; nearly all actives have a fitted effect of over 55% in size
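Cells were dispensed at 400 per well, compounds added by pin tool, plates incubated ≥48 hr at 37 °C, then CellTiter-Glo added for 30 min at room temperature before luminescence reading. Line: DT40 Tdp1-/- complemented with hTDP1; camptothecin omitted.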
Six1-Eya2 blk = qHTS Assay for Inhibitors of the Six1/Eya2 Interaction; 360,000 compounds, 0.56% hits; AlphaScreen GST-Six1/His-Eya2 binding, biochemical; active compounds read low; Homeobox protein SIX1 (Homo sapiens) + Protein phosphatase EYA2 (Homo sapiens), …; activity change, % (test concentration not listed); in the data active = activity change below about -65%; inconclusive = mostly about -30% to -63%
Target sequence (O00167 whole entry, looked up): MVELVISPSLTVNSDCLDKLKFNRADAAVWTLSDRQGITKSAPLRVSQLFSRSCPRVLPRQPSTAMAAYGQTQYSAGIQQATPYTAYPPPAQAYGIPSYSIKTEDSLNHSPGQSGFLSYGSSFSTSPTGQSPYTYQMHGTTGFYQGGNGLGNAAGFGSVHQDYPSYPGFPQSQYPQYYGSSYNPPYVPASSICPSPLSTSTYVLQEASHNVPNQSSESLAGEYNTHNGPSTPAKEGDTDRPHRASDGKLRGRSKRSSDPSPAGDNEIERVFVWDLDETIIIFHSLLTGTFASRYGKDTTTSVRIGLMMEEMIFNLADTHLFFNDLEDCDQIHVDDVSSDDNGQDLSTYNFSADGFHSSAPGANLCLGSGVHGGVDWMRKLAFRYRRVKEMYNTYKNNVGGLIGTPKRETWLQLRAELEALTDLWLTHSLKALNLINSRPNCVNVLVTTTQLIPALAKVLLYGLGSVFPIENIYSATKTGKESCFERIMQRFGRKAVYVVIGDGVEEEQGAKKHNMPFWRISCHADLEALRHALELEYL
Target sequence (Q15475 whole entry, looked up): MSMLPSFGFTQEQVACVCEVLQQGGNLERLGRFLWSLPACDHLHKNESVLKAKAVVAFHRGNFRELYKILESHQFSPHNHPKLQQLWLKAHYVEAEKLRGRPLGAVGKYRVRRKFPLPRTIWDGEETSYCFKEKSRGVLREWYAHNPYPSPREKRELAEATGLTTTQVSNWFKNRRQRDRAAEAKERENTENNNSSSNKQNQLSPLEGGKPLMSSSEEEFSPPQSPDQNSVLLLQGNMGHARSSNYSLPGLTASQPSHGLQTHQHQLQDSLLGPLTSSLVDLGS
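GST-Six1 + His-Eya2 (5X stock: 250/500 nM); Tris pH 8.0, 300 mM NaCl, 0.05% BSA, 0.02% Tween 20; GSH donor/Ni acceptor beads; 1 h 37 °C dark; AlphaScreen readout.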
The depositor's hits bear a star; ? = inconclusive; . = no result given; [ ] = remark or other dose. Unless noted, calls come from the whole dose curve; as a rule, active = well fitted curve in the direction sought with a large enough effect; inconclusive = small, poorly fitted or top-dose-only effect, or another doubt; inactive = no such curve, though single readings can be large; an effect the other way counts as inactive or inconclusive. % is set by controls: 0 for no effect and ±100 for the full control effect.

SMILES	TDP1 block	CtBP-E1A inh	TDP1 cell CPT	IL-1B inflam inh	TDP1 cell noCPT	Six1-Eya2 blk
COc1ccc(N2CCN(C(=O)c3cc4c(-c5cccc(OC)c5)nn(C)c4s3)CC2)cc1	12%	?	?	0	15µM*	?
Cc1noc(C)c1-c1cc(N(C)C)ncn1	10%[56.1 µM]	.	?	.	23µM*	.
COc1ccc(/C=C(\NC(=O)c2cccs2)C(=O)Nc2cccc3ccccc23)cc1OC	7%	-3	?	17	18µM*	-7
CCCc1cc(C(=O)N/N=C/c2ccc(C)o2)c2ccccc2n1	7%	13	?	61	?	9
CCOc1ccc(-c2cc(N)n(S(=O)(=O)c3ccc(OC)cc3)n2)cc1	0%	-2	?	-8	?	-6
COc1sc(SC)cc1/C=N/NC(=O)c1ccncc1	8%	-10	-25%	-15	-26%	-6
O=C(NC1CCS(=O)(=O)C1)/C(=C\c1ccco1)NC(=O)c1ccccc1 (stereo not drawn)	0%	2	4%	-63*	-8%	-7
COc1cccc(/C=N/N2C(=O)NC3(CCCCC3)C2=O)c1O	4%	-1	4%	13	6%	4
Cc1c(CCC(=O)NCCc2ccc(Cl)cc2)c(=O)oc2c(C)c(O)ccc12	0%	.	?	.	-20%	.
Cc1ccc(-n2[nH]c(C)c(C=Nc3ccc(S(=O)(=O)Nc4nc(C)cc(C)n4)cc3)c2=O)c(C)c1	3%	-9	?	-2	-9%	-2
COc1ccc(Br)cc1/C(C)=N/NC1=NCCN1	3%	8	8.2µM*	-76*	15µM*	5
O=C(CSc1cccc[n+]1[O-])c1cc(Cl)ccc1Cl	5%	-14	0.01µM*	21	0.29µM*	-2
CCc1nnc(N/N=C/c2cc(Br)c(O)cc2O)n1N	6%	-91*	4.1µM*	43	?	-80*
O=C(NCc1ccccc1Cl)c1ccc2nc([C@@H]3O[C@H](CO)[C@H](O)[C@H](O)[C@H]3O)[nH]c2c1	.	-7	-19%	-17	4%	12
CSc1ccc(CN2CCC(C)(Oc3ccc4ccccc4c3)C2)cc1 (stereo not drawn)	.	-2	?	16	?	-8
O=C1Nc2ccccc2C(O)(C(=O)N2CCCCC2)N1c1ccccc1 (stereo not drawn)	-1%	0	26%	-7	?	2
CCC(CC)C(=O)c1c[nH]c(C(=O)NCc2ccccc2)c1	.	.	-28%	-6	-34%	-1
O=C(O)c1ccc(C=NNC(=O)c2cccc3ccccc23)cc1	.	0	-27%	23	?	2
Cc1cccc2sc(NC(=O)CCNS(=O)(=O)c3cccs3)nc12	4%	-5	18µM*	?	26µM*	-12
Cc1cccc(NC(=O)CSc2cc(C)c(C#N)c3nc4ccccc4n23)c1	1%	.	18µM*	50	12µM*	0
CSc1n[nH]c(-c2ccc(C(F)(F)F)cc2)n1	.	11	-14%	30	?	-6
COc1ccc(-c2cc(-c3ccccc3)c(C#N)c(SCC(=O)Nc3ncc(C)s3)n2)cc1	0%	23	-20%	5	?	-11
Cc1ccc(NS(=O)(=O)c2ccc(N3CCN(c4ccc(O)cc4)CC3)c([N+](=O)[O-])c2)c(C)c1	9%	-2	?	?	16µM*	?
CCCNC(=O)c1ccc(Cn2cc(C(F)(F)F)ccc2=O)cc1	2%	.	10%	16	14%	4
CCOc1ccccc1NC(=O)CSc1nc2c(c(=O)n1C)SC(C)C2 (stereo not drawn)	7%	-2	?	-14	?	-7
SMILES	TDP1 block	CtBP-E1A inh	TDP1 cell CPT	IL-1B inflam inh	TDP1 cell noCPT	Six1-Eya2 blk
O=C(Nc1ccccc1)Nc1cccc(-c2cn3cccnc3n2)c1	-3%	5	-14%	-14	?	?
CCN(CC)CCNC(=O)C1CCC(=O)N(c2ccc(OC)cc2)C1c1ccc(F)cc1 (stereo not drawn)	3%	-8	-14%	-3	-5%	2
Cc1ccc2nc(-c3ccc(NC(=O)CNC4CC4)cc3)sc2c1	2%	8	16µM*	-4	18µM*	-3
O=C(c1cc(C(F)(F)F)cc(C(F)(F)F)c1)N1CCC2(CCCN(c3ccccc3)C2)CC1	.	.	4%	.	-15%	.
Nc1cc(C(=O)OCC(=O)Nc2ccc(N3CCOCC3)cc2)ccc1Cl	0%	-8	5%	-3	-6%	-11
OCCN1CCN(C(c2cccs2)c2ccc3cccnc3c2O)CC1 (stereo not drawn)	7.1µM*	.	.	.	.	.
COc1ccc(CCNc2ncnc3sc(C)cc23)cc1OC	.	2	0.58µM*	-15	0.26µM*	-7
COC(=O)c1ccc(COC(=O)[C@@H]2CC(O)CN2S(=O)(=O)c2ccccc2[N+](=O)[O-])cc1 (stereo partly drawn)	-1%	-19	-12%	-97*	-16%	-3
CN(C)c1ccc(-c2ccc3ncnc(NCc4ccccc4)c3c2)cc1	24%[56.1 µM]	.	?	.	?	.
CCc1cccc(CC)c1NC(=S)Nc1cccc(Cl)c1Cl	.	-5	18µM*	21	?	6
Cn1cc(C=C2C(=O)CC(C)(C)CC2=O)c2ccccc21	1%	-14	-23%	9	5%	-11
O=[N+]([O-])c1cccc(-c2nnc3ccc4ccccc4n23)c1	.	-17	16µM*	15	13µM*	-22
O=C(NCc1ccc(N2CCCC2=O)cc1)Nc1cccc(Cl)c1	1%	1	-26%	-61*	?	0
O=C1Nc2cc(C(=O)N3CCOCC3)ccc2S/C1=C\c1ccccc1	2%	.	?	-24	23µM*	-2
Cn1c(Oc2ccc(F)cc2)nc2c1c(=O)n(Cc1ccccc1Cl)c(=O)n2C	-2%	.	23µM*	.	12µM*	.
